This note sets out measurements from PubChem BioAssay (NCI).

The nature of assay [1]: NCI Yeast Anticancer Drug Screen. Data for the rad50 strain (AID 155).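 Note: 0% = growth of vehicle-only cultures of the same strain.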 The settings on record: S. cerevisiae rad50 strain growth inhibition; at 50.0 µM; hits give high values. In short, it runs like this:
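Genetically altered yeast (DNA repair pathway); compound treatment; growth inhibition vs vehicle ctrl.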

Assay [2] in a line: NCI Yeast Anticancer Drug Screen. Data for the mec2-1 strain (AID 157). The settings on record: S. cerevisiae mec2-1 strain, at 50.0 µM, hits give high values. In short, it runs like this: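 Test agents were screened against the mec2-1 yeast strain, with defined DNA repair or cell cycle alteration. Growth was scored as inhibition against vehicle-only controls.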
The nature of assay [3]: NCI Yeast Anticancer Drug Screen. Data for the sgs1 mgt1 strain (AID 161).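 Note: 0% = growth of cultures given vehicle only.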 The settings on record: S. cerevisiae sgs1 mgt1 strain, at 50.0 µM, hits give high values. A digest of the protocol: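 Mutant yeast exposed to compound; growth scored against vehicle-only wells.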
Assay [4] in a line: NCI Yeast Anticancer Drug Screen. Data for the cln2 rad14 strain (AID 165).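 Note: 0% = growth equal to vehicle treated cultures.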 The conditions noted are these: S. cerevisiae cln2 rad14 strain, at 50.0 µM, hits give high values. A digest of the protocol: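 Growth of compound-exposed yeast (cln2 rad14 genotype) measured and expressed as inhibition relative to vehicle.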
Assay [5] in a line: NCI Yeast Anticancer Drug Screen. Data for the bub3 strain (AID 167). The settings on record: S. cerevisiae bub3 mutant strain, at 50.0 µM, hits give high values. In short, it runs like this:
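Yeast carrying a defined mutation is treated with each compound, and growth is compared with that of vehicle-exposed cells to give inhibition.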

Assay [6] can be described thus: NCI Yeast Anticancer Drug Screen. Data for the mlh1 rad18 strain (AID 175). The conditions noted are these: S. cerevisiae mlh1 rad18 strain growth inhibition; at 50.0 µM; hits give high values. A digest of the protocol:
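In this whole-cell yeast screen, a strain with altered DNA damage repair is challenged with compound, and its growth is measured against matched vehicle-treated controls.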

Molecules are shown by their SMILES. About 79,000 compounds went through this panel and 15% of them were active in at least one assay; those are over-represented in the sample as a whole. Unmarked numbers belong to inactive results. The source made the active and inactive calls. Cut-off read from the data, not from the text of the source: active = growth inhibition above about 70%; inactive = the rest.

Regarding `COc1ccc2c(c1)CCc1c-2n[nH]c1-c1[nH]nc2c1CCc1cc(OC)ccc1-2`, the growth inhibition in assay [1] is 0.5%; in assay [2], 0.35%; in assay [3] it was -11.2%; in assay [4] it was -5.55%; in assay [5], -16.1%; in assay [6], -5%.
Regarding `N/N=C(/Cc1ccccc1)NNC(N)=S`, the growth inhibition is 1.95% in assay [1]; -13.7% in assay [2]; -26.6% in assay [3]; -4.2% in assay [4]; -12% in assay [5].
Take `CC1NC(=O)NC1CCCCCC(=O)O` (stereo not drawn): the growth inhibition in assay [1] is 8.3%; in assay [2] it was 11.4%; in assay [3], 13.8%; in assay [4] it was 12.5%; in assay [5], 4.6%; in assay [6], 17.3%.
For `CCN1C(=O)/C(=C/C=C/N(C)c2ccccc2)SC1=S`, the growth inhibition in assay [1] is 0.9%; in assay [2] it was -13.3%; in assay [3], 3.25%; in assay [4], 9.05%.
For the compound `CCCCC(CC)COC(C)=O` (stereo not drawn), the growth inhibition in assay [1] was 14.4%; in assay [2] it was -13.5%; in assay [3] it was 2.15%; in assay [4] it was 5.2%; in assay [5] it was 12%; in assay [6], 13.8%.
Turning to `COCCCNC(=O)c1nnn2c1nc(N)c1cc(Cl)ccc12`, the growth inhibition in assay [1] was -2.65%; in assay [2], 2.75%; in assay [3], 25.6%; in assay [4], 3.2%; in assay [5] it was 23.6%.
Regarding `CCCCC(=O)c1ccc(OC)cc1`, the growth inhibition in assay [1] is 1.9%; in assay [2], -8.4%; in assay [3] it was 2.75%; in assay [4], 6.75%; in assay [5] it was -8.3%; in assay [6], -6.4%.
On to `CC1(C)Nc2cccc3c(N=Nc4ccc(N=Nc5ccccc5)c5ccccc45)ccc(c23)N1`, for which the growth inhibition in assay [1] was -50.5%; in assay [2], -38.1%; in assay [3] it was -27%; in assay [4], -2.2%; in assay [5], -5.2%.
On the same counts, the results for `N#CSc1cc(S(N)(=O)=O)ccc1N` are 5.65%, -10.2%, 4.05%, -5.35% and -1%.
The corresponding values for `CC(C)=CC(=O)OC(=O)C=C(C)C` are -25.3%, -48.4%, -21.2%, 1.8% and -36.6%.
Consider `Cc1cc2nc(CC(=O)c3cccc([N+](=O)[O-])c3)c(=O)[nH]c2cc1C`, for which the growth inhibition is 22.2% in assay [1]; 10.9% in assay [2]; 7.1% in assay [3]; 20.5% in assay [4]; -6.15% in assay [5]; 39.5% in assay [6].
`c1csc(-c2cc(-c3cc(-c4cccs4)[nH]n3)n[nH]2)c1`: the growth inhibition in assay [1] is 9.4%; in assay [2], -11.2%; in assay [3] it was 6.35%; in assay [4], -2.7%; in assay [5], -3.05%.
For `N#CCCN(CCCN1CCOCC1)CN1C(=O)c2ccccc2C1=O`, the growth inhibition was 5.8% in assay [1]; 9.15% in assay [2]; 35.5% in assay [3]; 5.8% in assay [4]; 34.6% in assay [5].
As to `Cc1nc2ccccc2c2nnc(SCC(=O)N(Cc3ccccc3)c3ccccc3)n12`, the growth inhibition is 6.9% in assay [1]; 6.6% in assay [2]; -28.1% in assay [3]; 8.25% in assay [4]; -3.9% in assay [5]; 2.25% in assay [6].
Turning to `O=C(O)CCCc1ccccc1`, the growth inhibition in assay [1] is 5.1%; in assay [2] it was -6.2%; in assay [3] it was 2.05%; in assay [4] it was -7.65%; in assay [5] it was 6%; in assay [6] it was 11.3%.
As to `COc1cccc(Sc2ccc([N+](=O)[O-])c3no[n+]([O-])c23)c1`, the growth inhibition in assay [1] was 81.5% (active); in assay [2], 91.7% (active); in assay [3], 90.2% (active); in assay [4] it was 83.3% (active); in assay [5], 88.4% (active); in assay [6], 83.5% (active).
Regarding `Cc1cc(C)cc(NCCC#N)c1`, the growth inhibition in assay [1] was 15.5%; in assay [2], -32.5%; in assay [3], 18.4%; in assay [4], -1.75%; in assay [5] it was 11.8%; in assay [6] it was -17.4%.
`CCCCCCCCCCC(C)Br` (stereo not drawn): the growth inhibition in assay [1] is 19.9%; in assay [2] it was -12.1%; in assay [3] it was 10.3%; in assay [4] it was 1.3%; in assay [5], 28.6%; in assay [6], 1.75%.
Regarding `CC1CCC2C(C)(C)C3CC12CC1OC13C` (stereo not drawn), the growth inhibition in assay [1] was -17.4%; in assay [2], -30.4%; in assay [3], 0.7%; in assay [4], 4.95%; in assay [5] it was 0.65%; in assay [6], -14.5%.
Turning to `O=C(Nc1cc(-c2ccccc2)[nH]n1)c1ccc(Cl)cc1`, the growth inhibition is -5.35% in assay [1]; -21.1% in assay [2]; 6.05% in assay [3]; -1% in assay [4]; -7.15% in assay [5]; -3.3% in assay [6].
On to `Cc1c(O)cccc1O`, for which the growth inhibition in assay [1] was -5.55%; in assay [2], -17.4%; in assay [3] it was 7.8%; in assay [4] it was 7.1%; in assay [5] it was -8.2%; in assay [6], -8.3%.
Consider `Cc1ccc(/C(C#N)=C/c2ccc3c(c2)OCO3)cc1`, for which the growth inhibition in assay [1] was 23.6%; in assay [2], 25.5%; in assay [3], 26.3%; in assay [4] it was -14.3%; in assay [5], 47.8%; in assay [6] it was 21.2%.
